Reference: PubChem BioAssay (EPA / NIEHS)
Inconclusive results are not listed. Calls of active or inactive are those of the source. How the source made its calls: active means hit-call score of the fitted dose curve at least 0.9, where 1 is the maximum; inconclusive means response in the unintended direction; inactive means score below 0.9.

Test: CCTE_Shafer_MEA_dev_bursting_electrodes_number: CCTE's Neural Network Formation Assay for Number of Bursting Electrodes, Shafer Lab (AID 2284043)
Method: CCTE_Shafer_MEA_dev assay is conducted using Axion Biosystems 48 well microelectrode array (MEA) plates and Maestro recording system. Each well of the MEA plate contains a grid of 16 microelectrodes embedded in the culture surface. Electrically active cells, such as neurons, can be cultured over the electrodes, and electrical activity in these cells can be recorded extracellularly. The spontaneous firing of neurons is captured from each electrode on a microsecond timescale providing both temporally and spatially precise data. […] The CCTE_Shafer_MEA_dev assay uses primary cultures of rat cortical neurons. Recordings are made on days post-plating 5, 7, 9 and 12. As these cultures mature over time, neural networks develop functional activity and form cohesive networks in which electrical activity can be highly coordinated. CCTE_Shafer_MEA_dev_bursting_electrodes_number is 1 of 19 assay components of the CCTE_Shafer_MEA_dev assay. It measures the number of electrodes in a well with a burst rate of at least 1 burst (temporally-clustered group of action potential firing) every 2 minutes during a recording in a microelectrode array (MEA) using Axion Biosystems Maestro 768 channel amplifier with the AxIS adaptive spike detector. To collapse across multiple recordings made on days post-plating 5, 7, 9 and 12, the trapezoidal area-under-the-curve of the component is calculated.Data from the assay component CCTE_Shafer_MEA_dev_bursting_electrodes_number was analyzed into 1 assay endpoint. This assay endpoint, CCTE_Shafer_MEA_dev_bursting_electrodes_number, was analyzed in the negative analysis fitting direction relative to DMSO as the negative control and baseline of activity. Using a type of functional reporter, gain or loss-of-signal activity can be used to understand electrical activity.
On the day prior to culture, each well was coated thoroughly with 150 uL of 0.05% polyethyleneimine (PEI, Sigma Cat P3143) in 50 mM HEPES (Sigma Cat H7523) at a pH of 8. The plate was incubated at 37C for one hour. PEI was rinsed out with 500 uL of sterile water three times. Plates were stored at 4C until the day of culture. This culture was plated at a seeding density of 1.5 x 10^5 cells/well on a 48-well MEA plate, prepared as described above. Cells were administered via a 25 uL media/laminin ([…]; Sigma Cat L2020-1MG) drop directly onto the microelectrode array, as adding the cells with the laminin results in better attachment than pre-coating with laminin. After 2 hours, an additional 475 uL of cortical media was added and the cells returned to the incubator. Exposure starts at day 0 of plating and is continued over twelve days of network development until the experiment is terminated. Cells are fed with fresh medium on DIV 5 and 9, following the recordings on those days. The entire volume of media in the well is exchanged and any vehicle or compound treatment is renewed. Complete details are found in OP-NHEERL/ISTD/SBB/TJS/2015-03-r0 (available on request, email shafer.tim@epa.gov). Measurement of the electrical activity is non-invasive, and recordings can be made from the same plate over multiple different days of the culture. In cortical neurons, this allows for the measurement of extracellular action potentials over the period during which networks form in the MEA plate.
In the case of `C=CC(=O)OCC(F)(F)C(F)(F)C(F)(F)COC(=O)C=C`, the AC50 is reported as 1.52 µM (active).
With `OCC(F)(F)C(F)(F)C(F)(F)C(F)(F)C(F)(F)C(F)(F)CO` the outcome was “inactive”.
For `OCCCCC(F)(F)C(F)(F)C(F)(F)C(F)(F)F`, the outcome was “inactive”.
For `FC(F)(F)C(F)(F)C(F)(F)C(F)(F)C(F)(F)C(F)(F)C(F)(F)CCI`, the outcome was “inactive”.
In the case of `OCC(F)(F)C(F)(F)C(F)(F)CO`, the outcome is reported as “inactive”.
With `CCN(CCO)S(=O)(=O)C(F)(F)C(F)(F)C(F)(F)C(F)(F)C(F)(F)C(F)(F)C(F)(F)C(F)(F)F` the outcome was “inactive”.
With `OCC(F)(F)C(F)(F)C(F)(F)C(F)(F)C(F)(F)C(F)(F)C(F)(F)C(F)(F)CO` the outcome was “inactive”.
With `OCC(O)CC(F)(F)C(F)(F)C(F)(F)C(F)(F)F` (configuration not stated) the outcome was “inactive”.
In the case of `O=S(=O)(O)CCC(F)(F)C(F)(F)C(F)(F)C(F)(F)F`, the outcome is reported as “inactive”.
For `NC(O)(C(F)(F)F)C(F)(F)F`, the outcome was “inactive”.
For `C=CC(=O)OCCC(F)(F)C(F)(F)C(F)(F)C(F)(F)F`, the outcome was “inactive”.
With `CNS(=O)(=O)C(F)(F)C(F)(F)C(F)(F)C(F)(F)C(F)(F)C(F)(F)C(F)(F)C(F)(F)F` the outcome was “inactive”.
